Laboratory results: PubChem BioAssay (NCI)
This is part of a sample that, as a whole, favours compounds with a hit. Of some 79,000 tested, about 15% had one in any assay. Values without a mark were called inactive. Activity calls are given as the source filed them. No stated cut-off is given here; in the data, active means growth inhibition above about 70%; inactive means the rest.

Experiment: NCI Yeast Anticancer Drug Screen. Data for the mec2-1 strain (AID 157)
Conditions: S. cerevisiae mec2-1 strain, at 50.0 µM, stronger effect = higher value
Outline: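 Each compound was tested on mec2-1 yeast, a strain altered in DNA damage repair or cell cycle control. Growth inhibition is reported relative to vehicle.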

First: CCN(CC)CC(O)c1cccc2cc(Cl)ccc12 (stereo not given)
Second: CC(COc1ccccc1)N(CCCl)Cc1ccccc1 (stereo not given)
The growth inhibition of the first is lower: -8.85% for the first, 10.8% for the second.

Compared with C[C@@H]1CCC[C@H]1C(N)C(=O)O (stereo not given in full), CC1C(=O)CCC2CCCCC21 (stereo not given) is lower in growth inhibition: 2% for the first, -17.4% for the second.

First: O=C(c1ccccc1)[n+]1ccc2ccccc2c1
Second: CC1(C)NC(c2ccccc2)c2ccsc2-n2cccc21 (stereo not given)
The growth inhibition of the first is higher: -21.2% for the first, -29.7% for the second.

Going from CC(=O)CC(=O)C(C)C.[Cu+2] to CC(C)=CCC/C(C)=C/CO, the growth inhibition falls from -15.9% to -27.8%.

First: CCC1(CC)OC(=O)C(=O)N1N(C)C
Second: CN(C)CCN=C1Nc2ccccc2C(=O)N2CSCC12 (stereo not given)
The growth inhibition of the first is higher: -0.8% for the first, -1.95% for the second.

Compared with O=C(O)/C=C/C(=O)Nc1ccc2c(c1)C(O)c1ccccc1-2 (stereo not given), Cc1ccc(-c2nnc(NC(=O)Nc3ccc(Cl)cc3)o2)cc1 is higher in growth inhibition: -12.9% for the first, -1.45% for the second.

Going from O=C(/C=C/c1cccs1)c1ccc(Cl)s1 to O=C(O)c1ccc(-c2nn[nH]n2)cc1, the growth inhibition rises from -33.3% to -10.1%.

Compared with Nc1cc(N)nc(S(=O)(=O)O)n1, Cc1ccc2nc(C(O)C(O)C(O)CO)[nH]c2c1 (stereo not given) is lower in growth inhibition: -12.9% for the first, -14.9% for the second.

First: CCO/C=C1/N=C(c2ccccc2Cl)OC1=O
Second: O=c1[nH]c(=O)n(C2CC(O)C(CO)O2)cc1/C=C/Br (stereo not given)
The growth inhibition of the first is higher: 5.25% for the first, -9.25% for the second.

CN1CCC/C1=N\c1ncn[nH]1 showed a growth inhibition of -21.1%.

In the case of O=C1C(=O)C([n+]2cccc3ccccc32)=C([O-])C2=C1C1c3ccccc3C2c2ccccc21, the growth inhibition is reported as 98.4% (active).
